PubChem BioAssay AID1159580 (chemical genetic matrix, 2015)
About 2,000 (36%) of roughly 5,500 compounds were called active. Not shown: some 18% with an inconclusive outcome. Cut-off read from the data, not from the text of the source: active = normalized growth mostly below about 0.91 (no sharp cut-off); inconclusive = no clear call, values can overlap the other calls; inactive = mostly above about 0.92. The list shows a part of the results.

Assay: chemical genetic growth profiling, strain panel (AID 1159580);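 note: tested at 20 µM; growth read once vehicle control cultures reached saturation at 30 °C; 1 = growth at the plate median or of vehicle wells; lower values mean less growth of the strain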
Details: S. cerevisiae deletion strains, growth OD

Measured: normalized growth

CC(=O)OC[C@H]1O[C@@H](Oc2cc(OC(C)=O)c3c(=O)cc(-c4ccc(OC(C)=O)cc4)oc3c2)[C@H](OC(C)=O)[C@@H](OC(C)=O)[C@@H]1OC(C)=O
inactive: locus YAL021C, strain ccr4, stronger effect = lower value 1.04 | locus YAL026C, strain drs2, stronger effect = lower value 1 | locus YAL030W, strain snc1, stronger effect = lower value 1.01 | locus YBL061C, strain skt5, stronger effect = lower value 0.981 | locus YBR009C, strain hhf1, stronger effect = lower value 0.998 | locus YBR023C, strain chs3, stronger effect = lower value 0.999 | locus YBR171W, strain sec66, stronger effect = lower value 0.981 | locus YBR231C, strain swc5, stronger effect = lower value 0.955 | locus YBR279W, strain paf1, stronger effect = lower value 0.997 | locus YCL011C, strain gbp2, stronger effect = lower value 1 | locus YCL016C, strain dcc1, stronger effect = lower value 1.06 | locus YCL069W, strain vba3, stronger effect = lower value 0.979 | locus YCR088W, strain abp1, stronger effect = lower value 0.989 | locus YDL005C, strain med2, stronger effect = lower value 0.977 | locus YDL040C, strain nat1, stronger effect = lower value 1.02 | locus YDR001C, strain nth1, stronger effect = lower value 1 | locus YDR069C, strain doa4, stronger effect = lower value 0.953 | locus YDR137W, strain rgp1, stronger effect = lower value 1.09 | locus YDR159W, strain sac3, stronger effect = lower value 0.963 | locus YDR195W, strain ref2 0.936 | locus YDR297W, strain sur2, stronger effect = lower value 0.988 | locus YDR334W, strain swr1, stronger effect = lower value 0.979 | locus YDR335W, strain msn5, stronger effect = lower value 0.989 | locus YDR392W, strain spt3, stronger effect = lower value 0.966 | locus YEL003W, strain gim4, stronger effect = lower value 0.979 | locus YEL037C, strain rad23, stronger effect = lower value 0.986 | locus YEL061C, strain CIN8 (second series), stronger effect = lower value 0.999 | locus YER015W, strain faa2, stronger effect = lower value 1 | locus YER016W, strain bim1, stronger effect = lower value 1.02 | locus YER111C, strain swi4, stronger effect = lower value 1.03 | locus YER155C, strain BEM2 (second series), stronger effect = lower value 0.985 | locus YFR010W, strain ubp6, stronger effect = lower value 0.975 | locus YGL167C, strain pmr1, stronger effect = lower value 0.992 | locus YGL173C, strain kem1, stronger effect = lower value 0.973 | locus YGL227W, strain vid30, stronger effect = lower value 0.995 | locus YGL240W, strain doc1, stronger effect = lower value 0.983 | locus YGL253W, strain hxk2, stronger effect = lower value 0.968 | locus YHR013C, strain ard1, stronger effect = lower value 1.01 | locus YHR027C, strain rpn1, stronger effect = lower value 1.01 | locus YHR142W, strain chs7, stronger effect = lower value 1.02 | locus YJL092W, strain hpr5, stronger effect = lower value 0.995 | locus YJL095W, strain BCK1 (second series), stronger effect = lower value 1.04 | locus YJL115W, strain asf1, stronger effect = lower value 0.98 | locus YJL129C, strain trk1, stronger effect = lower value 0.984 | locus YJL154C, strain vps35, stronger effect = lower value 0.98 | locus YJL164C, strain tpk1, stronger effect = lower value 1.02 | locus YJL166W, strain qcr8, stronger effect = lower value 0.989 | locus YJL187C, strain SWE1, stronger effect = lower value 1 | locus YKL160W, strain elf1, stronger effect = lower value 1.02 | locus YKR026C, strain gcn3, stronger effect = lower value 0.977 | locus YKR091W, strain srl3, stronger effect = lower value 0.999 | locus YLL001W, strain dnm1, stronger effect = lower value 0.947 | locus YLL026W, stronger effect = lower value 0.99 | locus YLL041C, strain sdh2, stronger effect = lower value 0.991 | locus YLR027C, strain aat2, stronger effect = lower value 0.981 | locus YLR221C, strain rsa3, stronger effect = lower value 0.971 | locus YLR258W, strain gsy2, stronger effect = lower value 1.01 | locus YLR262C, strain YPT6 (second series), stronger effect = lower value 0.998 | locus YLR320W, strain mms22, stronger effect = lower value 0.993 | locus YLR342W, strain FKS1, stronger effect = lower value 0.985 | locus YLR357W, strain rsc2, stronger effect = lower value 0.967 | locus YLR370C, strain arc18, stronger effect = lower value 0.981 | locus YLR384C, strain iki3, stronger effect = lower value 0.965 | locus YML120C, strain ndi1, stronger effect = lower value 0.998 | locus YMR058W, strain fet3, stronger effect = lower value 0.994 | locus YMR125W, strain sto1, stronger effect = lower value 1 | locus YMR129W, stronger effect = lower value 0.987 | locus YMR205C, strain PFK2, stronger effect = lower value 1.01 | locus YMR231W, strain pep5, stronger effect = lower value 0.969 | locus YNL071W, strain lat1, stronger effect = lower value 0.998 | locus YNL209W, strain ssb2, stronger effect = lower value 1 | locus YNL248C, strain rpa49, stronger effect = lower value 0.961 | locus YNL322C, strain KRE1 (second series), stronger effect = lower value 1.01 | locus YNR049C, strain mso1, stronger effect = lower value 0.989 | locus YOR001W, strain rrp6, stronger effect = lower value 0.953 | locus YOR070C, strain gyp1, stronger effect = lower value 1.06 | locus YOR080W, strain dia2, stronger effect = lower value 0.98 | locus YOR083W, strain WHI5, stronger effect = lower value 1.03 | locus YOR106W, strain vam3, stronger effect = lower value 1.01 | locus YOR265W, strain rbl2, stronger effect = lower value 0.992 | locus YOR270C, strain vph1, stronger effect = lower value 0.958 | locus YOR290C, strain snf2, stronger effect = lower value 1.12 | locus YPL051W, strain arl3, stronger effect = lower value 0.981 | locus YPL078C, strain atp4, stronger effect = lower value 1.03 | locus YPL106C, strain sse1, stronger effect = lower value 1.01 | locus YPL240C, strain hsp82, stronger effect = lower value 0.989
